# From PubChem BioAssay (NCATS)
# Inconclusive results are not listed. Where a call stands in place of a potency, no number is given. Activity calls are given as the source filed them. The call rests on the fitted dose curve; in most records, active means well fitted curve in the direction sought with a large enough effect; inconclusive means small, poorly fitted or top-dose-only effect, or another doubt; inactive means no such curve, though single readings can be large; an effect the other way counts as inactive or inconclusive.
# Key:
# [1] = target: Aldehyde dehydrogenase, mitochondrial (Homo sapiens) (UniProt P05091); test: qHTS for Inhibitors of the Aldehyde Dehydrogenase Family (ALDH2) Primary screen (AID 2061308); details: ALDH2 enzyme inhibition qHTS, 1536-well; series mostly up to 56 µM; further: nearly all actives have a fitted effect of over 55% in size
# [2] = target: Retinaldehyde dehydrogenase 3 (Homo sapiens) (UniProt P47895); test: qHTS for Inhibitors of the Aldehyde Dehydrogenase Family (ALDH1A3) Primary screen (AID 2061315); details: ALDH inhibition qHTS; series mostly up to 56 µM
SMILES,Potency [1],Potency [2]
Cc1cc(C=CC#N)cc(C)c1Nc1nc(Nc2ccc3c(c2)OCO3)c2[nH]cnc2n1,inactive,inactive
Oc1cccc2cc(Nc3ccccc3)cnc12,inactive,inactive
Cc1ccc(OCCn2c(CCNC(=O)c3ccc[nH]3)nc3ccccc32)cc1,inactive,inactive
Cc1cccc(C(=O)N2CCc3cc(-c4nc(NC(=O)Cc5ccc6c(c5)OCO6)sc4C)ccc32)c1,inactive,inactive
Cc1cnc(-c2ccccc2C(C)C)nc1NCc1ccc(-c2cccc(S(N)(=O)=O)c2)cc1,inactive,inactive
COc1ccc(C(=O)N(Cc2cccs2)Cc2cccs2)c(O)c1,inactive,inactive
c1c[nH]c(CNc2ncnc3ccc(-c4ccc5c(c4)OCO5)cc23)n1,inactive,inactive
N/C(=N\c1nnc(-c2ccncc2)s1)Nc1ccc(Cl)c(Cl)c1,inactive,inactive
Fc1cnc(-c2ccccc2C(F)F)nc1NCc1ccc(-c2cccnc2)cc1,inactive,inactive
O=S1(=O)N=C(Oc2cccc(C(F)(F)F)c2)c2ccccc21,inactive,inactive
O=C(OCC#CCSc1nnc(-c2ccc3ccccc3c2)o1)c1ccc(OC(F)(F)F)cc1,inactive,inactive
Cc1ccc(-n2c(=O)ccc(=O)n2CC(=O)NCCc2ccccc2)cc1,inactive,inactive
Cc1ccc(OCCn2c(CCNC(=O)c3ccc(Br)o3)nc3ccccc32)cc1,inactive,inactive
COC1CC(O[C@H]2CC[C@]3(C)C4CC[C@@]5(C)C(=O)[C@]4(CC[C@@H]3C2)CC[C@@H]5C2=CC(=O)OC2)OC(C)C1OC1OC(COC2OC(CO)C(O)C(O)C2O)C(O)C(O)C1O (stereo partly specified),inactive,inactive
O=C(OCC#CCSc1nnc(-c2ccc3ccccc3c2)o1)c1ccc(F)c(F)c1,inactive,inactive
Cn1nnnc1Sc1ncnc2scc(-c3ccc(Cl)cc3)c12,inactive,inactive
Cc1sc(NC(=O)Cc2ccc3c(c2)OCO3)nc1-c1ccc2c(c1)CCN2C(=O)c1ccccc1F,inactive,inactive
Cc1cccc(-c2ccc(=O)n(CC(=O)NCCc3ccccc3)n2)c1,inactive,inactive
CC(=O)NC(c1ccco1)c1cc(F)c2cccnc2c1O (stereo unspecified),inactive,inactive
COc1ccc2nc(-c3ccc(F)cc3Cl)sc2c1,inactive,inactive
C#CCCC(=O)Nc1sc2c(c1-c1nc3ccccc3s1)CCN(C(C)C)C2,inactive,inactive

SMILES,Potency [1],Potency [2]
Cc1cc(NC(=O)Nc2nnc(-c3cccnc3)s2)ccc1Br,inactive,inactive
CCC(=O)NC(c1ccco1)c1cc(Cl)c2cccnc2c1O (stereo unspecified),inactive,inactive
COc1cccc(C2c3c(ncn(-c4ccccc4Cl)c3=N)Oc3ccc4ccccc4c32)c1 (stereo unspecified),inactive,inactive
c1nc(NCCc2cnc[nH]2)c2cc(-c3ccc4c(c3)OCO4)ccc2n1,inactive,inactive
O=C(CNC(=O)c1ccc(Cl)c(C(F)(F)F)c1)OC(C(=O)Nc1cc(C(F)(F)F)ccc1Cl)c1ccccc1 (stereo unspecified),inactive,inactive
Cn1cc(P(=O)(c2ccccc2)c2ccccc2)c2ccccc21,inactive,inactive
NC(=O)c1c(NC(=O)C2CCCO2)sc2c1CCCC2 (stereo unspecified),inactive,inactive
Cc1ccc(NS(=O)(=O)c2ccc3c(c2)CCCC(=O)N3)cc1C,inactive,inactive
Cc1cc(Nc2nc(-c3ccccc3)nc3ccccc23)n[nH]1,inactive,inactive
C#CCOc1cc(C2=Nn3c(nnc3-c3ccc(OCC(C)=O)cc3)SC2)ccc1OC,inactive,inactive
CCN(CCc1cn(C)cn1)c1ncnc2ccc(-c3ccc4c(c3)OCO4)cc12,inactive,inactive
CC(=O)Nc1cccc(S(=O)(=O)N2CCN(S(=O)(=O)c3ccc4c(c3)OCCO4)CC2)c1,inactive,inactive
Cc1ccc(NC(=O)c2ccc3c(c2)CCC(=O)N3)cc1C,inactive,inactive
COc1ccc(NC(=O)c2cnn3c(C)cc(C)nc23)cc1OC,inactive,inactive
CCOC(=O)C1CCN(C(=O)C(C)(C)NC(=O)Nc2cccc(OC)c2)CC1,inactive,inactive
O=C1CCc2cc(S(=O)(=O)Nc3ccc4c(c3)OCCO4)ccc2N1,inactive,inactive
CCCN(C)c1ncnc2ccc(-c3ccc4c(c3)OCO4)cc12,inactive,inactive
CN(C)C(=O)C1CCN(c2nc(-c3ccc(Br)cc3)cs2)CC1,inactive,inactive
FC(F)(F)c1cc(-c2nc3ccccc3s2)cc(C(F)(F)F)c1,inactive,inactive
Clc1cccc(-c2ccc3ncnc(NCc4ccc5c(c4)OCO5)c3c2)c1,inactive,inactive
COCCNc1nc(C)nc2c1nc(-c1ccccc1)n2CCN1CCCC1,inactive,inactive

SMILES,Potency [1],Potency [2]
COc1cccc(CNc2ccc(S(=O)(=O)Nc3cccnc3)cc2)c1O,inactive,inactive
c1ccc2sc(-c3csc4c3CCNC4)nc2c1,inactive,inactive
CCNC(=O)c1ccc(-c2ccc3ncnc(NCC4CCCO4)c3c2)o1 (stereo unspecified),inactive,inactive
O=C(Nc1nc(-c2ccccc2)cs1)c1ccncc1NS(=O)(=O)c1ccc(F)cc1Cl,inactive,inactive
Cc1ccnc(NC(=S)Nc2cccc([S+](=O)([O-])Nc3ccccc3F)c2)c1,inactive,inactive
CC(=O)c1cc2c(s1)c1cnn(Cc3ccccc3F)c(=O)c1n2C,inactive,inactive
C=C1C(=O)O[C@H]2/C=C(/C)[C@@H](OC(C)=O)C/C=C(\C)C[C@@H](OC(=O)/C(=C/C)COC(=O)/C(=C/C)CO)[C@@H]12,inactive,inactive
CCOC(=O)CCC(=O)Nc1ncnc2c1C(c1ccccc1)c1c(ccc3ccccc13)O2 (stereo unspecified),inactive,inactive
N#Cc1cnc(N[S+](=O)([O-])c2ccc(Nc3nc(-c4ccccc4)cs3)cc2)s1,inactive,inactive
Cn1ccc2cc(-c3ccc4ncnc(NCc5ccc6c(c5)OCO6)c4c3)ccc21,inactive,inactive
O=C(Cn1ncccc1=O)NCCc1ccccc1,inactive,inactive
CC(=O)NS(=O)(=O)c1ccc(NC(=O)c2cc(-c3ccc(C)c(C)c3)nc3ccccc23)cc1,inactive,inactive
O=C1c2ccccc2C(=O)N1c1ccc(O)cc1,inactive,inactive
O=S(=O)(Nc1ccccc1)c1ccc(NCc2cccc(Cl)c2O)cc1,inactive,inactive
O=C(Cc1ccc(Cl)c(Cl)c1)Nc1ccc(S(=O)(=O)Nc2ccccc2)cc1,inactive,inactive
CC(C)Cc1ccc(-c2ccc(=O)n(CC(=O)NCCc3ccccc3)n2)cc1,inactive,inactive
COc1c(NS(=O)(=O)c2ccc(C)cc2)cccc1C(=O)Nc1nc(-c2ccccc2)cs1,inactive,inactive
Cc1cc(C)nc(/N=C(\NC#N)N2CCN(c3cccc(C(F)(F)F)c3)CC2)c1,inactive,inactive
O=C(CNC(=O)C1CCCCC1)OC(C(=O)Nc1cc(C(F)(F)F)ccc1Cl)c1ccccc1 (stereo unspecified),inactive,inactive
C/C=C(\C)[C@@H]1C(C)=C[C@@H]2[C@H]([C@@H]1/C=C/C=C/C(=O)O)[C@@H](C)CC[C@@H]2O,inactive,inactive
Cc1cnc(-c2ccccc2C2CC2)nc1NCc1ccc(-c2cccnc2)cc1,inactive,inactive

SMILES,Potency [1],Potency [2]
COc1cc(O)c(C(CC(=O)N2CCCC(COc3ccc(F)cc3)C2)c2ccc3c(c2)OCO3)c(OC)c1 (stereo unspecified),inactive,inactive
Cc1ccc(-c2cc(C(=O)Nc3ccc(-n4cccn4)cc3)c3ccccc3n2)cc1C,inactive,inactive
COc1ccc(C2=Nn3c(nnc3-c3ccccc3OC)SC2)cc1O[C@H]1CCOC1,inactive,inactive
O=C(Nc1nc(-c2ccccc2)cs1)c1ccncc1NS(=O)(=O)c1cccc(Cl)c1,inactive,inactive
C=Cc1nc(Nc2cc(F)cc(F)c2)nc(NC2CCCC2)n1,inactive,inactive
Cc1cc(C)nc(NC(=S)N2CCN(c3ccc(Cl)c(Cl)c3)CC2)c1,inactive,inactive
Nc1nc(NCc2ccc(-c3ccnc(C(F)(F)F)c3)cc2)c2ccccc2n1,inactive,inactive
NC(=O)C1CCN(c2nc(-c3ccc(C(F)(F)F)cc3)cs2)CC1,inactive,inactive
CCCn1c(-c2ccc(F)cc2)nc2c(NCCCN3CCCCC3C)nc(C)nc21 (stereo unspecified),inactive,inactive
O=C(NNC(=O)c1cc2ccccc2[nH]1)OCc1ccccc1,inactive,inactive
CNC(=O)C1=C(C)NC(Nc2nc3ccccc3o2)=NC1c1nn(C)cc1Cl (stereo unspecified),inactive,inactive
CC#CC(=O)Nc1ccc2ncnc(Nc3cccc(Br)c3)c2c1,inactive,inactive
CCN(CC)CCCn1c(-c2ccccc2)nc2c(N(CCOC)CCOC)nc(C)nc21,inactive,inactive
COc1cc(C(=O)OC[C@@]2(O)CO[C@@H](O[C@H]3[C@H](Oc4ccc(O)cc4)O[C@H](CO)[C@@H](O)[C@@H]3O)[C@@H]2O)cc(OC)c1O,inactive,inactive
COc1ccc(NC(=O)c2[nH]c(C)c(C(C)=O)c2C)cc1[S+](=O)([O-])Nc1ccccc1C#N,inactive,inactive
COc1ccc(OCc2nnc3n2N=C(c2ccccc2)CS3)cc1,inactive,inactive
CC[C@H]1OC(=O)[C@](C)(F)C(=O)[C@H](C)[C@@H](O[C@@H]2O[C@H](C)C[C@H](N(C)C)[C@H]2O)[C@](C)(OC)C[C@@H](C)C(=O)[C@@H](C)[C@H]2N(CCCCn3cc(-c4cccc(N)c4)nn3)C(=O)O[C@]12C,inactive,inactive
O=S(=O)(c1ccc2c(c1)OCCO2)C1CCC(O)CC1 (stereo unspecified),inactive,inactive
O=S(=O)(c1ccccc1)N1CCN(c2nccc(-c3cccs3)n2)CC1,inactive,inactive
Cc1cc(N[S+](=O)([O-])c2ccc3c(c2)CCC(=O)N3C)ccc1F,inactive,inactive
